# Measurements published in article PMC11006913.
# Substitutions are numbered along the chain they refer to.
# Key:
# Experiment in all cases: PBM; 200 nM protein, PBS
# Conditions in all cases: dsDNA, one strand shown
# CRX [1] = molecular target: CRX (Homo sapiens, UniProt O43186 26-111)
# CRX [2] = molecular target: CRX (Homo sapiens, UniProt O43186 26-111, E42D)
# CRX [3] = molecular target: CRX (Homo sapiens, UniProt O43186 26-111, R41L)
# NKX2-4 [4] = molecular target: T1, NKX2-4 (Homo sapiens, UniProt Q9H2Z4 175-261, P217L)
# T1 sequence: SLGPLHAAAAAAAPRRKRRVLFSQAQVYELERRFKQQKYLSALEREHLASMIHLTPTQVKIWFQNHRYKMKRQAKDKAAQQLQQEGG
# HOXB9 [5] = molecular target: HOXB9 (Homo sapiens, UniProt P17482 171-250, T197M)
# HOXB9 (Homo sapiens, UniProt P17482 171-250, T197M), sequence (P17482 171-250 T197M): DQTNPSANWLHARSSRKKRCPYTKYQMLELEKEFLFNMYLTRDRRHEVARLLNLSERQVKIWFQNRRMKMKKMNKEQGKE
# NKX2-4 [6] = molecular target: T2, NKX2-4 (Homo sapiens, UniProt Q9H2Z4 175-261, T231S)
# T2 sequence: T1 sequence with L43P, T57S
# NKX2-4 [7] = molecular target: T3, NKX2-4 (Homo sapiens, UniProt Q9H2Z4 175-261)
# T3 sequence: T1 sequence with L43P
# HOXB9 [8] = molecular target: HOXB9 (Homo sapiens, UniProt P17482 171-250)
# HOXB9 (Homo sapiens, UniProt P17482 171-250), sequence (P17482 171-250): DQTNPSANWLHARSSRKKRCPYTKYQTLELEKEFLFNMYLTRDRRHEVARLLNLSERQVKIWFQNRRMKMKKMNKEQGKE
# HOXD13 [9] = molecular target: HOXD13 (Homo sapiens, UniProt P35453 263-343, T313R)
# HOXD13 (Homo sapiens, UniProt P35453 263-343, T313R), sequence (P35453 263-343 T313R): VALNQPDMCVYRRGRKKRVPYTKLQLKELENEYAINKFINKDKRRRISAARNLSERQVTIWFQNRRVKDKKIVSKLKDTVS
# HOXD13 [10] = molecular target: HOXD13 (Homo sapiens, UniProt P35453 263-343)
# HOXD13 (Homo sapiens, UniProt P35453 263-343), sequence (P35453 263-343): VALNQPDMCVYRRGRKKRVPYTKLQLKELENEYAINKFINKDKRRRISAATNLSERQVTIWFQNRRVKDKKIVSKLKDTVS
# NKX2-4 [11] = molecular target: T4, NKX2-4 (Homo sapiens, UniProt Q9H2Z4 175-261, R246Q)
# T4 sequence: T1 sequence with L43P, R72Q
# HOXD13 [12] = molecular target: HOXD13 (Homo sapiens, UniProt P35453 263-343, T313A)
# HOXD13 (Homo sapiens, UniProt P35453 263-343, T313A), sequence (P35453 263-343 T313A): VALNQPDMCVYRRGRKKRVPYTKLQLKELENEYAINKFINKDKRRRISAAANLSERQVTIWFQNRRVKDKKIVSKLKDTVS
# HOXB9 [13] = molecular target: HOXB9 (Homo sapiens, UniProt P17482 171-250, R186Q)
# HOXB9 (Homo sapiens, UniProt P17482 171-250, R186Q), sequence (P17482 171-250 R186Q): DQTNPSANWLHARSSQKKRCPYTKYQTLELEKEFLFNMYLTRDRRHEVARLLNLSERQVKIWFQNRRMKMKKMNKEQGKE
# HOXA4 [14] = molecular target: HOXA4 (Homo sapiens, UniProt Q00056 201-287, W262R)
# HOXA4 (Homo sapiens, UniProt Q00056 201-287, W262R), sequence (Q00056 201-287 W262R): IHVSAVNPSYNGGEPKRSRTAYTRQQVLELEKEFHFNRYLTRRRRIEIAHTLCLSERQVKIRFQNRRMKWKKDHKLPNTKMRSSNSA
# HOXC9 [15] = molecular target: HOXC9 (Homo sapiens, UniProt P31274 178-260, K195R)
# HOXC9 (Homo sapiens, UniProt P31274 178-260, K195R), sequence (P31274 178-260 K195R): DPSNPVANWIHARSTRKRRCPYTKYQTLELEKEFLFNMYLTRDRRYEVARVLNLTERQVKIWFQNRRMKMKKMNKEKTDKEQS
# HOXA4 [16] = molecular target: HOXA4 (Homo sapiens, UniProt Q00056 201-287, R217L)
# HOXA4 (Homo sapiens, UniProt Q00056 201-287, R217L), sequence (Q00056 201-287 R217L): as the sequence (Q00056 201-287 W262R) above, with R17L, R62W counted along it
# HOXC9 [17] = molecular target: HOXC9 (Homo sapiens, UniProt P31274 178-260)
# HOXC9 (Homo sapiens, UniProt P31274 178-260), sequence (P31274 178-260): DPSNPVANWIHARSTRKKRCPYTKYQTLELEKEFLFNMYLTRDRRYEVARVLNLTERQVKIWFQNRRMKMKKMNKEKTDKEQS
# MSX2 [18] = molecular target: MSX2 (Homo sapiens, UniProt P35548 130-214, R199I)
# MSX2 (Homo sapiens, UniProt P35548 130-214, R199I), sequence (P35548 130-214 R199I): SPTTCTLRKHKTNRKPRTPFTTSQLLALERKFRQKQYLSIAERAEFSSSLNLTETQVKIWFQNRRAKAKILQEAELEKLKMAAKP
# HOXC9 [19] = molecular target: HOXC9 (Homo sapiens, UniProt P31274 178-260, R193K)
# HOXC9 (Homo sapiens, UniProt P31274 178-260, R193K), sequence (P31274 178-260 R193K): as the sequence (P31274 178-260) above, with R16K counted along it
# HOXA4 [20] = molecular target: HOXA4 (Homo sapiens, UniProt Q00056 201-287)
# HOXA4 (Homo sapiens, UniProt Q00056 201-287), sequence (Q00056 201-287): as the sequence (Q00056 201-287 W262R) above, with R62W counted along it
# MSX2 [21] = molecular target: MSX2 (Homo sapiens, UniProt P35548 130-214)
# MSX2 (Homo sapiens, UniProt P35548 130-214), sequence (P35548 130-214): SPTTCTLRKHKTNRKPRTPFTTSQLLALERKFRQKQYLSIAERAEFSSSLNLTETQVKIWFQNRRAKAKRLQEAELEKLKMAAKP
# HOXC9 [22] = molecular target: HOXC9 (Homo sapiens, UniProt P31274 178-260, R222W)
# HOXC9 (Homo sapiens, UniProt P31274 178-260, R222W), sequence (P31274 178-260 R222W): as the sequence (P31274 178-260) above, with R45W counted along it
# MSX2 [23] = molecular target: MSX2 (Homo sapiens, UniProt P35548 130-214, F161Y)
# MSX2 (Homo sapiens, UniProt P35548 130-214, F161Y), sequence (P35548 130-214 F161Y): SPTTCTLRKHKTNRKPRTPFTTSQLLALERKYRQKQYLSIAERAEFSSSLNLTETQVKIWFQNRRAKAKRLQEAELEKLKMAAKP
# HOXA4 [24] = molecular target: HOXA4 (Homo sapiens, UniProt Q00056 201-287, W262F)
# HOXA4 (Homo sapiens, UniProt Q00056 201-287, W262F), sequence (Q00056 201-287 W262F): as the sequence (Q00056 201-287 W262R) above, with R62F counted along it
# HOXA2 [25] = molecular target: HOXA2 (Homo sapiens, UniProt O43364 129-215, R185T)
# HOXA2 (Homo sapiens, UniProt O43364 129-215, R185T), sequence (O43364 129-215 R185T): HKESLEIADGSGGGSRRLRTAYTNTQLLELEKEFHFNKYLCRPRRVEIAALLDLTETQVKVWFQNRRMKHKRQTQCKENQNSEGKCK
# HOXA2 [26] = molecular target: HOXA2 (Homo sapiens, UniProt O43364 129-215, R185K)
# HOXA2 (Homo sapiens, UniProt O43364 129-215, R185K), sequence (O43364 129-215 R185K): as the sequence (O43364 129-215 R185T) above, with T57K counted along it
# HOXA2 [27] = molecular target: HOXA2 (Homo sapiens, UniProt O43364 129-215, Y150S)
# HOXA2 (Homo sapiens, UniProt O43364 129-215, Y150S), sequence (O43364 129-215 Y150S): as the sequence (O43364 129-215 R185T) above, with Y22S, T57R counted along it
# HOXA2 [28] = molecular target: HOXA2 (Homo sapiens, UniProt O43364 129-215)
# HOXA2 (Homo sapiens, UniProt O43364 129-215), sequence (O43364 129-215): as the sequence (O43364 129-215 R185T) above, with T57R counted along it
# PRRX1 [29] = molecular target: PRRX1 (Homo sapiens, UniProt P54821 80-166, F113S)
# PRRX1 (Homo sapiens, UniProt P54821 80-166, F113S), sequence (P54821 80-166 F113S): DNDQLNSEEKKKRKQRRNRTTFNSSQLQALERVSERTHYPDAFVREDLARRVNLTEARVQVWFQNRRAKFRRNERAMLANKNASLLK
# PRRX1 [30] = molecular target: PRRX1 (Homo sapiens, UniProt P54821 80-166)
# PRRX1 (Homo sapiens, UniProt P54821 80-166), sequence (P54821 80-166): as the sequence (P54821 80-166 F113S) above, with S34F counted along it
# PITX2 = PITX2 (Homo sapiens, UniProt Q99697 72-157)
# CRX (Homo sapiens, UniProt O43186 26-111, R41L), sequence (O43186 26-111 R41L): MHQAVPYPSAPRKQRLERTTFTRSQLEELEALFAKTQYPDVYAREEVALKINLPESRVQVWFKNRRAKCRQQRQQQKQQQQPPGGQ
# CRX (Homo sapiens, UniProt O43186 26-111), sequence (O43186 26-111): as the sequence (O43186 26-111 R41L) above, with L16R counted along it
# CRX (Homo sapiens, UniProt O43186 26-111, E42D), sequence (O43186 26-111 E42D): as the sequence (O43186 26-111 R41L) above, with L16R, E17D counted along it
sequence,measurement,setting,value
AAATCCAA,binding signal,CRX [1],"11.2 upbm affinity estimate (log intensity, higher = more binding, comparable within an allelic series)"
same,binding signal,CRX [2],"11 upbm affinity estimate (log intensity, higher = more binding, comparable within an allelic series)"
same,binding signal,CRX [3],"11 upbm affinity estimate (log intensity, higher = more binding, comparable within an allelic series)"
AGGCTTAA,binding signal,CRX [1],"12.8 upbm affinity estimate (log intensity, higher = more binding, comparable within an allelic series)"
same,binding signal,CRX [3],"12.1 upbm affinity estimate (log intensity, higher = more binding, comparable within an allelic series)"
GCGCCGCC,binding signal,NKX2-4 [4],"9.93 upbm affinity estimate (log intensity, higher = more binding, comparable within an allelic series)"
same,binding signal,HOXB9 [5],"8.49 upbm affinity estimate (log intensity, higher = more binding, comparable within an allelic series)"
same,binding signal,NKX2-4 [6],"9.45 upbm affinity estimate (log intensity, higher = more binding, comparable within an allelic series)"
same,binding signal,NKX2-4 [7],"9.72 upbm affinity estimate (log intensity, higher = more binding, comparable within an allelic series)"
same,binding signal,HOXB9 [8],"8.66 upbm affinity estimate (log intensity, higher = more binding, comparable within an allelic series)"
same,binding signal,HOXD13 [9],"9.49 upbm affinity estimate (log intensity, higher = more binding, comparable within an allelic series)"
same,binding signal,HOXD13 [10],"9.76 upbm affinity estimate (log intensity, higher = more binding, comparable within an allelic series)"
same,binding signal,NKX2-4 [11],"9.62 upbm affinity estimate (log intensity, higher = more binding, comparable within an allelic series)"
same,binding signal,HOXD13 [12],"9.79 upbm affinity estimate (log intensity, higher = more binding, comparable within an allelic series)"
same,binding signal,HOXB9 [13],"8.63 upbm affinity estimate (log intensity, higher = more binding, comparable within an allelic series)"
GCGACCGC,binding signal,NKX2-4 [4],"9.58 upbm affinity estimate (log intensity, higher = more binding, comparable within an allelic series)"
same,binding signal,HOXA4 [14],"9.61 upbm affinity estimate (log intensity, higher = more binding, comparable within an allelic series)"
same,binding signal,HOXC9 [15],"9.65 upbm affinity estimate (log intensity, higher = more binding, comparable within an allelic series)"
same,binding signal,NKX2-4 [6],"9.41 upbm affinity estimate (log intensity, higher = more binding, comparable within an allelic series)"
same,binding signal,NKX2-4 [7],"9.53 upbm affinity estimate (log intensity, higher = more binding, comparable within an allelic series)"
same,binding signal,HOXA4 [16],"9.65 upbm affinity estimate (log intensity, higher = more binding, comparable within an allelic series)"
same,binding signal,HOXC9 [17],"9.71 upbm affinity estimate (log intensity, higher = more binding, comparable within an allelic series)"
same,binding signal,MSX2 [18],"9.49 upbm affinity estimate (log intensity, higher = more binding, comparable within an allelic series)"
same,binding signal,HOXC9 [19],"9.6 upbm affinity estimate (log intensity, higher = more binding, comparable within an allelic series)"
same,binding signal,HOXA4 [20],"9.86 upbm affinity estimate (log intensity, higher = more binding, comparable within an allelic series)"
same,binding signal,MSX2 [21],"9.38 upbm affinity estimate (log intensity, higher = more binding, comparable within an allelic series)"
same,binding signal,NKX2-4 [11],"9.69 upbm affinity estimate (log intensity, higher = more binding, comparable within an allelic series)"
same,binding signal,HOXC9 [22],"9.64 upbm affinity estimate (log intensity, higher = more binding, comparable within an allelic series)"
same,binding signal,MSX2 [23],"9.56 upbm affinity estimate (log intensity, higher = more binding, comparable within an allelic series)"
same,binding signal,HOXA4 [24],"9.79 upbm affinity estimate (log intensity, higher = more binding, comparable within an allelic series)"
GGGTGGCA,binding signal,CRX [1],"8.24 upbm affinity estimate (log intensity, higher = more binding, comparable within an allelic series)"
same,binding signal,CRX [2],"8.24 upbm affinity estimate (log intensity, higher = more binding, comparable within an allelic series)"
same,binding signal,CRX [3],"8.32 upbm affinity estimate (log intensity, higher = more binding, comparable within an allelic series)"
GCGTGCCC,binding signal,NKX2-4 [4],"9.72 upbm affinity estimate (log intensity, higher = more binding, comparable within an allelic series)"
same,binding signal,NKX2-4 [6],"9.7 upbm affinity estimate (log intensity, higher = more binding, comparable within an allelic series)"
same,binding signal,NKX2-4 [7],"9.77 upbm affinity estimate (log intensity, higher = more binding, comparable within an allelic series)"
same,binding signal,HOXA2 [25],"7.23 upbm affinity estimate (log intensity, higher = more binding, comparable within an allelic series)"
same,binding signal,HOXA2 [26],"10.3 upbm affinity estimate (log intensity, higher = more binding, comparable within an allelic series)"
same,binding signal,NKX2-4 [11],"9.73 upbm affinity estimate (log intensity, higher = more binding, comparable within an allelic series)"
same,binding signal,HOXA2 [27],"10.3 upbm affinity estimate (log intensity, higher = more binding, comparable within an allelic series)"
same,binding signal,HOXA2 [28],"7.4 upbm affinity estimate (log intensity, higher = more binding, comparable within an allelic series)"
CCCGCCTC,binding signal,NKX2-4 [4],"9.39 upbm affinity estimate (log intensity, higher = more binding, comparable within an allelic series)"
same,binding signal,NKX2-4 [6],"9.25 upbm affinity estimate (log intensity, higher = more binding, comparable within an allelic series)"
same,binding signal,PRRX1 [29],"9.33 upbm affinity estimate (log intensity, higher = more binding, comparable within an allelic series)"
same,binding signal,NKX2-4 [7],"9.39 upbm affinity estimate (log intensity, higher = more binding, comparable within an allelic series)"
same,binding signal,NKX2-4 [11],"9.31 upbm affinity estimate (log intensity, higher = more binding, comparable within an allelic series)"
same,binding signal,PRRX1 [30],"8.99 upbm affinity estimate (log intensity, higher = more binding, comparable within an allelic series)"
CGCCGCAG,binding signal,NKX2-4 [4],"9.48 upbm affinity estimate (log intensity, higher = more binding, comparable within an allelic series)"
same,binding signal,NKX2-4 [6],"9.2 upbm affinity estimate (log intensity, higher = more binding, comparable within an allelic series)"
same,binding signal,NKX2-4 [7],"9.51 upbm affinity estimate (log intensity, higher = more binding, comparable within an allelic series)"
same,binding signal,HOXD13 [9],"9.57 upbm affinity estimate (log intensity, higher = more binding, comparable within an allelic series)"
same,binding signal,HOXD13 [10],"9.58 upbm affinity estimate (log intensity, higher = more binding, comparable within an allelic series)"
same,binding signal,NKX2-4 [11],"9.58 upbm affinity estimate (log intensity, higher = more binding, comparable within an allelic series)"
same,binding signal,HOXD13 [12],"9.63 upbm affinity estimate (log intensity, higher = more binding, comparable within an allelic series)"
CCGACGTC,binding signal,NKX2-4 [4],"9.19 upbm affinity estimate (log intensity, higher = more binding, comparable within an allelic series)"
same,binding signal,NKX2-4 [6],"9.13 upbm affinity estimate (log intensity, higher = more binding, comparable within an allelic series)"
same,binding signal,NKX2-4 [7],"9.23 upbm affinity estimate (log intensity, higher = more binding, comparable within an allelic series)"
same,binding signal,NKX2-4 [11],"9.18 upbm affinity estimate (log intensity, higher = more binding, comparable within an allelic series)"
GGCGTGCA,binding signal,NKX2-4 [4],"9.59 upbm affinity estimate (log intensity, higher = more binding, comparable within an allelic series)"
same,binding signal,NKX2-4 [6],"9.54 upbm affinity estimate (log intensity, higher = more binding, comparable within an allelic series)"
same,binding signal,NKX2-4 [7],"9.62 upbm affinity estimate (log intensity, higher = more binding, comparable within an allelic series)"
same,binding signal,NKX2-4 [11],"9.63 upbm affinity estimate (log intensity, higher = more binding, comparable within an allelic series)"
AGCGGCCA,binding signal,NKX2-4 [4],"9.69 upbm affinity estimate (log intensity, higher = more binding, comparable within an allelic series)"
same,binding signal,NKX2-4 [6],"9.47 upbm affinity estimate (log intensity, higher = more binding, comparable within an allelic series)"
same,binding signal,NKX2-4 [7],"9.64 upbm affinity estimate (log intensity, higher = more binding, comparable within an allelic series)"
same,binding signal,PITX2,"8.04 upbm affinity estimate (log intensity, higher = more binding, comparable within an allelic series)"
same,binding signal,NKX2-4 [11],"9.57 upbm affinity estimate (log intensity, higher = more binding, comparable within an allelic series)"
ACTCCTCG,binding signal,NKX2-4 [4],"11.6 upbm affinity estimate (log intensity, higher = more binding, comparable within an allelic series)"
same,binding signal,NKX2-4 [6],"11.8 upbm affinity estimate (log intensity, higher = more binding, comparable within an allelic series)"
same,binding signal,NKX2-4 [7],"11.5 upbm affinity estimate (log intensity, higher = more binding, comparable within an allelic series)"
